# Assay outcomes as filed in PubChem.
# Pf growth 96h = P. falciparum growth inhibition at 96 hour, primary screen for plastid delayed-death inhibitors; P. falciparum luciferase reporter growth, 96 h; Potency, µM (highest dose often 28.7 µM), actives largely listed as inhibitors; AID 504834; 320,000 tested, 6.9% active
#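 Two parasite generations (96 h, 37 C, 5% CO2) of compound exposure in infected erythrocytes (0.05% parasitemia, 2% hematocrit). Luciferase-reporter P. falciparum; decreased luminescence indicates inhibited growth, aimed at apicoplast-acting delayed death.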
# Shiga inhibitor = inhibitors of Shiga toxin in Vero cells; inhibition, % at 38.7 µM; Vero cells, Shiga toxin protein synthesis inhibition reporter; AID 2315; 290,000 tested, 9.2% active; in the data active means inhibition mostly above about 28%, no sharp cut-off; inactive means mostly below about 43%
# Pf growth 48h = inhibits P. falciparum growth in the first generation, 48 h | 310,000 tested, 5.9% active | Potency, µM (series often up to 28.7 µM), most hits filed as inhibitors | AID 504832 | P. falciparum luciferase growth in erythrocytes, 48 h
#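 Firefly luciferase activity from engineered P. falciparum reports growth; inhibitors lower the luminescent signal. Cultures contained 2% hematocrit erythrocytes at 0.1% final parasitemia.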
# Cycloheximide cs = counter-screen hit for Shiga toxin inhibitors, cycloheximide | cell reporter, cycloheximide protein synthesis inhibition counterscreen | max response, % | 300,000 tested, 12% active; in the data active means max response mostly above about 13%, no sharp cut-off; inactive means mostly below about 14%; further: read at 38.3 µM for the half of the compounds with a filed dose
# Hits are given with their value; n = inactive; u = inconclusive; x = not tested or not shown; [ ] = remark or other dose. Rows were chosen to be rich in hits. Some 21% of all compounds tested hit in one or more screens of this group. Unless noted, the call rests on the fitted dose curve; in most records, active means well fitted inhibition curve with a large enough effect; inconclusive means small, poorly fitted or top-dose-only effect, or another doubt; inactive means no such curve, though single readings can be large or run the other way.
SMILES,Pf growth 96h,Shiga inhibitor,Pf growth 48h,Cycloheximide cs
COC(=O)C1=C(C)N(C)C(=O)NC1c1cccc2ccccc12 (stereo not drawn),u,n,n,n
Cc1cc(C)n(CC(O)COc2ccc(Cl)cc2Cl)n1 (stereo not drawn),n,29,n,30
Cc1cccc(NC(=O)CSc2nc3[nH]ncc3c(=O)n2-c2ccccc2)c1,7.4µM,n,n,n
CCC(c1nnnn1C1CCCCC1)N1CCN(C(=O)c2ccco2)CC1 (stereo not drawn),n,n,u,n
COc1ccc(S(=O)(=O)N2CCN(C(=O)c3ccco3)CC2)cc1C(C)(C)C,n,x,u,n
CCC(C)[C@H](NC(=O)C1(c2ccccc2)CCN(C(=O)OC(C)(C)C)CC1)C(=O)N[C@@H](C(=O)O)c1ccccc1 (stereo partly drawn),13.1µM,n,13.1µM,n
Cc1cccc(OCCCN2C(=O)C(=O)c3cc(C)ccc32)c1,n,n,n,n
COc1ccc(C(=O)Nc2nnc(CCS(=O)(=O)c3ccc(C)cc3)s2)cc1,n,n,n,n
CN=c1scc(-c2ccco2)n1/N=C/c1ccc(O)c(O)c1,n,n,n,n
O=[N+]([O-])c1ccccc1OCCOCCOc1cccc2cccnc12,n,n,n,n
CN(Cc1ccccc1Cl)C(=O)C1CCC(=O)N(C2CCCCCC2)C1 (stereo not drawn),n,n,u,14.3
CC[C@H](C)[C@H](NC(=O)[C@H](N)Cc1ccc(O)cc1)C(=O)N[C@@H](CC(N)=O)C(=O)N[C@@H](CC(C)C)C(=O)N[C@H](C(=O)N[C@@H](C(=O)N[C@@H](CCCN=C(N)N)C(=O)N[C@@H](CCC(N)=O)C(=O)N[C@@H](CCCN=C(N)N)C(=O)N[C@H](Cc1ccc(O)cc1)C(N)=O)[C@@H](C)O)[C@@H](C)CC,x,n,x,n
O=C(CN1C(=O)COc2ccccc21)N1CCc2ccccc2C1,10µM,n,n,n
CCC(C)Nc1nc(-c2ccccn2)nc2ccccc12 (stereo not drawn),0.93µM,n,x,n
CCCN(CCC)CCCNC(=O)c1nn(-c2cccc(OC)c2)c(=O)c2ccccc12,12µM,n,u,n
Cc1ccccc1N(CC(=O)Nc1ccc(S(=O)(=O)N2CCOCC2)cc1)S(C)(=O)=O,u,n,u,n
CCCCn1c(N)c(N(CC(C)C)C(=O)c2cccc(S(=O)(=O)N3CCN(C)CC3)c2)c(=O)[nH]c1=O,n,x,n,x
Cc1ccc(C(=O)OCC(=O)NC2CCCCC2)s1,n,95,n,34
BrC(=C\c1ccccc1)/C=N/N1CCN(c2ccccn2)CC1,n,38,n,40
Cc1ccc(/C(O)=C2/C(=O)C(=O)N(CCCn3ccnc3)C2c2ccccn2)cc1 (stereo not drawn),u,n,n,n
CCOC(=O)C1=C(C)NC(=NC)SC1c1ccccc1 (stereo not drawn),n,n,n,n
O=C(COc1ccc(Cl)cc1)NCCCNC(=O)c1ccncc1,n,n,u,n
COCCN1C(=O)C(=O)/C(=C(/O)c2ccc(C)cc2)C1c1ccccn1 (stereo not drawn),3.29µM,n,n,n
O=C(CSc1ccccc1F)NCC1(N2CCCCC2)CCCCC1,u,x,n,x
Cc1cccc(CC2CC(=O)N(c3ccc(C)cc3Br)C2=O)c1 (stereo not drawn),n,n,n,n
SMILES,Pf growth 96h,Shiga inhibitor,Pf growth 48h,Cycloheximide cs
Cc1ccccc1OCC(=O)Nc1nc(-c2ccncc2)cs1,n,x,u,x
CCN(CC)S(=O)(=O)c1cccc(C(=O)Nc2cc3oc4ccccc4c3cc2OC)c1,u,n,n,n
Cc1cc(N2C(=O)C(O)=C(C(=O)c3cc4ccccc4o3)C2c2ccc(Br)cc2)no1 (stereo not drawn),u,n,u,42
Cc1ccc2c(c1)CCCN2C(=O)CSc1ccccc1,n,n,n,12
COc1ccc(-c2cc(C(F)(F)F)n3ncc(C(=O)O)c3n2)cc1OC,n[5.75 µM],n,n,25
CCCCc1nc2cc(C(=O)NCc3cn(C)nc3C)ccc2o1,u,n,n,n
COc1cccc(/C=N\NC(=O)c2ccc(Cn3cc(Br)c([N+](=O)[O-])n3)o2)c1O,u,56.4,u,43.5
COc1ccc(CC(=O)NC2=NCCS2)cc1,n,n,x,n
COc1cccc(CN2C(=NC(=O)C3CC3)SC3CS(=O)(=O)CC32)c1 (stereo not drawn),n,n,n,n
COc1ccc(C2=C(C)C(N3CCN(C(=O)c4ccco4)CC3)=NS2(=O)=O)cc1,n,n,n,n
CN(C)c1ccc(/C=N/N2CCN(c3ccccn3)CC2)cc1,n,91,n,34
COc1ccc(-n2c(=O)c(CCC(=O)N(C)Cc3ccccc3C)nc3ccccc32)cc1,8.3µM,n,10µM,n
CN(C)/C=C1\N=C(c2cccs2)OC1=O,n,n,n,n
CCCCn1c(N)c(N(CC(C)C)C(=O)c2cccc(S(=O)(=O)N(C)c3ccc(C)cc3)c2)c(=O)[nH]c1=O,u,x,6.57µM,x
O=C(NCc1ccco1)C1CC(=O)N(c2ccc(F)cc2)C1 (stereo not drawn),n,n,n,n
COc1cccc(Nc2nnc(SCC(=O)Nc3sccc3C(N)=O)s2)c1,u,n,u,n
Cc1cc(C)cc(-n2ncc3c2CCCC3NC(=O)c2cc(C)[nH]n2)c1 (stereo not drawn),n,n,n,n
COC(=O)c1ccc(C(=O)NC(=S)Nc2nc3c(s2)CC(C)CC3)cc1 (stereo not drawn),n,n,n,27.0
CN(Cc1ccccc1)C(=O)COC(=O)c1ccc(Cl)c(N)c1,u,66.7,n,51.2
O=C(NCCc1ccc(Cl)cc1)Nc1cccc(Cl)c1,n,37,u,n
Cc1ccc(SCC(=O)NCCSC(C)(C)C)cc1,n,n,x,29
COc1cc2c(cc1NCc1ccccn1)oc1ccccc12,x,33.0,n,n
CC1CCCN(c2ccc(C(=O)Nc3cccnc3)cc2[N+](=O)[O-])C1 (stereo not drawn),n,48,n,n
CCCCNC(=S)Nc1ccc2nc3n(c(=O)c2c1)CCCCC3,n,n,n,22
OC(CNCCC1C=Nc2ccccc21)Cn1c2ccc(Cl)cc2c2cc(Cl)ccc21 (stereo not drawn),u,n,2.6µM,n
SMILES,Pf growth 96h,Shiga inhibitor,Pf growth 48h,Cycloheximide cs
CCOc1ccc(C(=O)c2cc([N+](=O)[O-])ccc2Cl)cc1,n,n,n,n
O=S(=O)(c1ccc(OCC(O)CN2CCN(c3ccc(F)cc3)CC2)cc1)N1CCOCC1 (stereo not drawn),9.3µM,n,n,n
COc1ccc(S(=O)(=O)N(CC(=O)NCc2ccco2)c2ccc(C)cc2)cc1OC,n,n,n,n
COc1ccc2[nH]c(C)c(CCNC(=S)Nc3cc(C)ccc3C)c2c1,n,n,n,n
CN(C(=O)CSc1nc(-c2ccc(C(C)(C)C)cc2)c(C#N)c(=O)[nH]1)C1CCCCC1,n,n,n,n
Cc1ccccc1N=C1NC(=O)/C(=C/c2cccn2C)S1,n,n,u,13
COCCN(C(=O)COC(=O)C12CC3CC(CC(Cl)(C3)C1)C2)c1c(N)n(Cc2ccccc2)c(=O)[nH]c1=O,u,x,12µM,x
CC(C)N(Cc1ccccc1)C(=O)COc1ccccc1,u,n,n,n
Cc1[nH]c2ccccc2c1C(=O)CSC(=S)N(C)C,n,74,n,30
O=C(O)c1ccccc1SCc1cn2ccccc2n1,n,n,n,n
C=CCn1cnc2c(nnn2Cc2ccc(F)cc2)c1=O,u,n,u,n
COc1ccc(CNC(=O)CN(C(=O)CCC(=O)Nc2ccccn2)c2ccc(C)cc2)cc1,n,n,n,n
